The values that follow come from PubChem BioAssay (NCATS).

Records with an inconclusive call do not appear. Active and inactive are the calls of the source. Calls come from the whole dose curve; as a rule, active = well fitted inhibition curve with a large enough effect; inconclusive = small, poorly fitted or top-dose-only effect; inactive = flat fitted curve, though single readings scatter.

Holding throughout (experiment): qHTS profiling for inhibitors of Plasmodium falciparum proliferation (AID 504749); note: nearly all actives have a fitted effect of over 60% in size
Settings in all cases: P. falciparum in erythrocytes, SYBR Green DNA, 72 h; series mostly up to 28.7 µM
For orientation: Quantitative high-throughput screening tests each substance at several concentrations.

The test system of one test is CP266. The essentials:
(§1)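 Each compound contacts P. falciparum-infected red blood cells for 72 h at 37 C; lysis buffer (Tris, EDTA, saponin, Triton X, SYBR Green I) is added and fluorescence measured next morning; values normalized to controls.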

Another test has as its system CP268. Summed up:
as §1

A further test has as its system CP269. The essentials: as §1
Another test concerns CP286. The essentials: as §1
The test system of the next test is CP291. Summed up: as §1
For a further test, the system named is CP297. The essentials: as §1
The subject of the next test is CP305. The essentials:
as §1

The test system of another test is CP315. The essentials:
as §1

For another test, the system named is CP325. The essentials: as §1
The test system of another test is CP329. The essentials: as §1
Potency is the fitted concentration of half-maximal effect.

For `Cc1cccc(Nc2ccccc2C(=O)O)c1C`, the outcome in the test with CP266, in the test with CP269, in the test on CP291, in the test with CP297, in the test with CP315 and in the test with CP325 was inactive. The result in the test on CP329 was inactive. In addition, the Potency entry in the test with CP268, in the test on CP286 and in the test with CP305 was “inactive” each time.
For the compound `O=C(O)c1ccccc1OP(=O)(O)O`, the compound was called inactive with CP266, with CP269, in the test on CP291, in the test on CP297, in the test with CP315 and with CP325. Further, in the test with CP329, the result was inactive. Further, the Potency result with CP268, in the test with CP286 and with CP305 was “inactive” throughout.
Regarding `NC(=O)c1ccc([N+](=O)[O-])cc1Cl`, the compound was classed as inactive with CP266, in the test on CP269, in the test on CP291, in the test on CP297, in the test with CP315 and in the test on CP325. For the same compound, in the test with CP329, the outcome was inactive. Moreover, the Potency entry in the test with CP268, in the test with CP286 and in the test on CP305 was “inactive” in each case.
Take `CN1CCN(C(=O)C2CCCCC2)CC1`: the compound was called inactive in the test with CP266, with CP269, in the test on CP291, in the test with CP297, in the test on CP315 and in the test on CP325. Besides, the call in the test on CP329 was inactive. Moreover, the Potency entry in the test with CP268, with CP286 and with CP305 was “inactive” each time.
`O=C1c2cccc(O)c2C(=O)c2c(O)cccc21`: the outcome in the test with CP266, with CP269, with CP291, with CP297, in the test on CP315 and with CP325 was inactive. The result in the test on CP329 was inactive. The Potency entry in the test on CP268, in the test on CP286 and in the test with CP305 was “inactive” in each case.
Turning to `Nc1ccc(C(=O)Oc2ccccc2)c(O)c1`, the compound was called inactive with CP266, in the test with CP269, in the test on CP291, with CP297, in the test with CP315 and in the test with CP325. Moreover, the outcome in the test with CP329 was inactive. Besides, the Potency result in the test with CP268, with CP286 and in the test with CP305 was “inactive” each time.
As for `CNc1c2c(nn1C)CCCC2`, the outcome with CP266, in the test on CP269, in the test with CP291, in the test on CP297, in the test with CP315 and with CP325 was inactive. For the same compound, in the test on CP329, the compound was classed as inactive. Further, the Potency entry in the test with CP268, in the test with CP286 and with CP305 was “inactive” in each case.
On to `Cc1ccc(S(=O)(=O)NC(=O)NC2CCCCC2)cc1`, for which the result in the test with CP266, in the test on CP269, in the test on CP291, with CP297, in the test with CP315 and in the test with CP325 was inactive. Further, the compound was classed as inactive in the test on CP329. The Potency result in the test on CP268, with CP286 and in the test with CP305 was “inactive” throughout.
Turning to `CCCCCC(C)N` (stereo not given), the compound was classed as inactive in the test with CP266, in the test with CP269, in the test on CP291, with CP297, in the test with CP315 and with CP325. In addition, the compound was called inactive with CP329. The Potency entry with CP268 and in the test with CP305 was “inactive” in each case. Besides, the Potency in the test with CP286 was 8.91 µM (active).
For `Cc1cc(-n2nc3ccc(Cl)cc3n2)c(O)c(C(C)(C)C)c1`, the result in the test with CP266, with CP269, in the test with CP291, in the test with CP297, in the test with CP315 and with CP325 was inactive. Also, in the test on CP329, the result was inactive. In addition, the Potency entry with CP268, in the test on CP286 and in the test on CP305 was “inactive” in each case.
As for `CCc1nnc(NS(=O)(=O)c2ccc(N)cc2)s1`, the outcome in the test on CP266, in the test with CP269, in the test on CP291, in the test on CP297, in the test on CP315 and in the test on CP325 was inactive. For the same compound, in the test on CP329, the compound was classed as inactive. For the same compound, the Potency result in the test on CP268, with CP286 and in the test with CP305 was “inactive” in each case.
Take `NC(N)=NCCN1CCCCCCC1`: the outcome in the test with CP266, in the test with CP269, with CP291, in the test with CP297, in the test with CP315 and in the test with CP325 was inactive. Also, in the test on CP329, the result was inactive. Further, the Potency entry in the test on CP268, with CP286 and in the test on CP305 was “inactive” in each case.
For `C=CCNC(N)=S`, the compound was called inactive with CP266, with CP269, with CP291, in the test with CP297, with CP315 and in the test on CP325. The result in the test on CP329 was inactive. Further, the Potency result in the test on CP268, in the test with CP286 and in the test on CP305 was “inactive” each time.
For the compound `O=C(NCN1CCOCC1)c1cnccn1`, the result in the test with CP266, in the test on CP269, with CP291, in the test with CP297, in the test on CP315 and in the test on CP325 was inactive. Moreover, the result with CP329 was inactive. For the same compound, the Potency result in the test with CP268, in the test with CP286 and with CP305 was “inactive” in each case.
Consider `C=CCSCC1Nc2cc(Cl)c(S(N)(=O)=O)cc2S(=O)(=O)N1` (stereo not given), for which the call in the test with CP266, in the test with CP269, in the test with CP291, in the test with CP297, in the test on CP315 and in the test with CP325 was inactive. Besides, the compound was classed as inactive in the test on CP329. Moreover, the Potency entry with CP268, in the test with CP286 and in the test with CP305 was “inactive” throughout.
On to `CCOC(N)=O`, for which the compound was classed as inactive in the test with CP266, in the test on CP269, with CP291, with CP297, in the test with CP315 and in the test with CP325. Moreover, in the test with CP329, the compound was called inactive. Besides, the Potency result in the test with CP268, with CP286 and in the test on CP305 was “inactive” each time.
For `NC(N)=NS(=O)(=O)c1ccc(N)cc1`, the compound was classed as inactive with CP266, in the test on CP269, in the test on CP291, in the test with CP297, in the test on CP315 and with CP325. The compound was called inactive with CP329. Besides, the Potency entry with CP268, in the test with CP286 and in the test with CP305 was “inactive” each time.
With `CC(=O)Nc1ccc(C(=O)O)cc1`, the compound was called inactive in the test with CP266, in the test with CP269, in the test on CP291, in the test with CP297, in the test with CP315 and in the test on CP325. Besides, in the test on CP329, the compound was called inactive. Besides, the Potency entry in the test on CP268, with CP286 and in the test on CP305 was “inactive” each time.
For the compound `c1ccc2[nH]ccc2c1`, the call in the test with CP266, with CP269, in the test on CP291, in the test with CP297, in the test with CP315 and with CP325 was inactive. In the test with CP329, the call was inactive. Also, the Potency result with CP268, in the test with CP286 and with CP305 was “inactive” throughout.
Turning to `CCN(CC)C(=O)c1cccc(C)c1`, the result with CP266, in the test on CP269, in the test with CP291, with CP297, in the test with CP315 and in the test with CP325 was inactive. In addition, the outcome in the test on CP329 was inactive. For the same compound, the Potency result in the test on CP268, in the test on CP286 and with CP305 was “inactive” in each case.
Turning to `OC[C@@H](O)[C@@H](O)[C@H](O)[C@H](O)CO`, the compound was classed as inactive with CP266, in the test on CP269, in the test on CP291, in the test with CP297, with CP315 and in the test on CP325. Also, the compound was classed as inactive in the test on CP329. The Potency entry with CP268, with CP286 and in the test with CP305 was “inactive” each time.
With `C[C@@H]1CCC[C@H](C)N1`, the compound was called inactive in the test with CP266, in the test on CP269, with CP291, with CP297, with CP315 and in the test on CP325. In the test on CP329, the compound was called inactive. Also, the Potency result with CP268, with CP286 and in the test on CP305 was “inactive” in each case.
Turning to `NS(=O)(=O)c1cc(-c2nn[nH]n2)c(NCc2cccs2)cc1Cl`, the result with CP266, in the test with CP269, in the test on CP291, in the test on CP297, in the test on CP315 and in the test with CP325 was inactive. For the same compound, the result in the test on CP329 was inactive. The Potency entry with CP268, with CP286 and in the test on CP305 was “inactive” each time.
In the case of `CCN(CC)S(=O)(=O)c1ccc(C(=O)O)cc1`, the compound was called inactive with CP266, in the test on CP269, with CP291, in the test with CP297, in the test on CP315 and in the test with CP325. In addition, the compound was classed as inactive in the test on CP329. For the same compound, the Potency entry in the test on CP268, in the test with CP286 and in the test with CP305 was “inactive” in each case.
For the compound `CC(=O)Nc1ccccc1`, the outcome in the test on CP266, with CP269, in the test on CP291, with CP297, in the test on CP315 and with CP325 was inactive. Also, in the test on CP329, the compound was classed as inactive. Moreover, the Potency result with CP268, with CP286 and with CP305 was “inactive” each time.
